{
  "source": "PubChem BioAssay (Tox21)",
  "note": "Records with an inconclusive call do not appear. Activity calls are given as the source filed them. Calls follow the shape of the dose curve; as a rule, active = well fitted curve in the direction sought with a large enough effect in the repeat runs; inconclusive = weak or mixed curves; inactive = no such curve, though single readings can be large; an effect the other way counts as inactive or inconclusive. % is scaled to controls: 0 for no effect and ±100 for the full control effect.",
  "data": [
    {"test": "Caspase-3/7 induction in CHO-K1 cells by small molecules, qHTS assay (AID 1346980); also: nearly all actives have a fitted effect of over 15% in size", "settings": "CHO-K1 caspase-3/7 induction, Caspase-Glo luminescence, 17 h; series mostly up to 92.4 µM; caspase-3/7 activation: at the top concentration", "summary_of_the_method": "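Luminescent Caspase-Glo 3/7 read (30min, room temperature) quantified apoptosis induction. Cells were wild-type CHO-K1, treated with compound for 17hr at 37 C and 5% CO2.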", "values": [
      {"smiles": "CCS(=O)(=O)C(C)(C)S(=O)(=O)CC", "caspase-3/7 activation": "0.614% [at 42.5 µM] (inactive)"},
      {"smiles": "O=C(O)c1ccc2[nH]cc(CCCCN3CC=C(c4ccccc4)CC3)c2c1", "caspase-3/7 activation": "-0.797% [at 42.5 µM] (inactive)"},
      {"smiles": "O=[N+]([O-])c1cc(Cl)c(Cl)c(Cl)c1", "caspase-3/7 activation": "-0.1% (inactive)"},
      {"smiles": "CCN(Cc1ccc(Cl)nc1)/C(=C/[N+](=O)[O-])NC", "caspase-3/7 activation": "-0.524% [at 42.5 µM] (inactive)"},
      {"smiles": "C[N+](C)=CCl", "caspase-3/7 activation": "-0.121% (inactive)"},
      {"smiles": "CCC(C)(C)c1cc(-n2nc3ccccc3n2)c(O)c(C(C)(C)CC)c1", "caspase-3/7 activation": "0.181% (inactive)"},
      {"smiles": "OCCSCSCCO", "caspase-3/7 activation": "-0.54% (inactive)"},
      {"smiles": "ClCCCN1CCN(c2cccc(Cl)c2)CC1", "caspase-3/7 activation": "0.0069% [at 42.5 µM] (inactive)"},
      {"smiles": "C=C(C)CN(CC)c1c([N+](=O)[O-])cc(C(F)(F)F)cc1[N+](=O)[O-]", "caspase-3/7 activation": "0.755% (inactive)"},
      {"smiles": "CC(C)[N+](=O)[O-]", "caspase-3/7 activation": "1.74% (inactive)"},
      {"smiles": "Cc1cccc(C#N)c1", "caspase-3/7 activation": "1.25% (inactive)"},
      {"smiles": "COC(=O)c1ccccc1S(=O)(=O)NC(=O)N(C)c1nc(C)nc(OC)n1", "caspase-3/7 activation": "0.337% (inactive)"},
      {"smiles": "CC(C)(C)C(=O)C(Oc1ccc(Cl)cc1)n1cncn1", "note": "(centres undefined)", "caspase-3/7 activation": "-0.266% (inactive)"},
      {"smiles": "CN1C(=S)CN=C(c2ccccc2)c2cc(Cl)ccc21", "caspase-3/7 activation": "-1.12% [at 42.5 µM] (inactive)"},
      {"smiles": "O=NN1CCN(N=O)CC1", "caspase-3/7 activation": "1.71% (inactive)"},
      {"smiles": "O=C(O)c1cccc(Cl)c1", "caspase-3/7 activation": "-3.21% (inactive)"},
      {"smiles": "O=CNC(N1CCN(C(NC=O)C(Cl)(Cl)Cl)CC1)C(Cl)(Cl)Cl", "note": "(centres undefined)", "caspase-3/7 activation": "-0.0696% (inactive)"},
      {"smiles": "Cc1ncc2n1-c1ccc(Cl)cc1C(c1ccccc1F)=NC2", "caspase-3/7 activation": "0.41% [at 42.5 µM] (inactive)"},
      {"smiles": "CCOC(=O)CP(=O)(OCC)OCC", "caspase-3/7 activation": "0.0443% (inactive)"},
      {"smiles": "COC(=O)C(c1ccccc1)C1CCCCN1", "note": "(centres undefined)", "caspase-3/7 activation": "0.539% (inactive)"},
      {"smiles": "COC(=O)C(C)Oc1ccc(Oc2ccc(Cl)cc2Cl)cc1", "note": "(centres undefined)", "caspase-3/7 activation": "-0.435% (inactive)"},
      {"smiles": "C[C@H]1CCC[C@H](O)CCCCCc2cc(O)cc(O)c2C(=O)O1", "caspase-3/7 activation": "0.62% (inactive)"},
      {"smiles": "CC(C)CC(N(C)C)C1(c2ccc(Cl)cc2)CCC1", "note": "(centres undefined)", "caspase-3/7 activation": "3.03% [at 42.5 µM] (inactive)"},
      {"smiles": "CCCCc1ccc(O)cc1", "caspase-3/7 activation": "2.95% (inactive)"},
      {"smiles": "C[C@@H]1CN(C2CCC(C#N)(c3ccc(F)cc3)CC2)CC[C@]1(C(=O)O)c1ccccc1", "note": "(some centres undefined)", "caspase-3/7 activation": "0.862% [at 42.5 µM] (inactive)"},
      {"smiles": "COc1cc(OC)nc(Oc2cccc(Oc3nc(OC)cc(OC)n3)c2C(=O)O)n1", "caspase-3/7 activation": "4.35% (inactive)"},
      {"smiles": "N#CCNCC#N", "caspase-3/7 activation": "1.86% (inactive)"},
      {"smiles": "CCNc1nc(NC(C)C)nc(OC)n1", "caspase-3/7 activation": "-0.201% (inactive)"},
      {"smiles": "Cc1cnc[nH]1", "caspase-3/7 activation": "-0.737% (inactive)"},
      {"smiles": "COc1cc2c(cc1OC)[C@@]13CCN4CC5=CCO[C@H]6CC(=O)N2[C@H]1[C@H]6[C@H]5C[C@H]43", "caspase-3/7 activation": "-0.292% (inactive)"},
      {"smiles": "CCC1(c2ccccc2)C(=O)NC(=O)NC1=O", "caspase-3/7 activation": "-0.658% (inactive)"},
      {"smiles": "CC(Oc1ccc(Oc2ncc(C(F)(F)F)cc2Cl)cc1)C(=O)O", "note": "(centres undefined)", "caspase-3/7 activation": "0.138% (inactive)"},
      {"smiles": "CN(N=O)C(N)=O", "caspase-3/7 activation": "1.35% (inactive)"},
      {"smiles": "NC1=NC(=O)C(c2ccccc2)O1", "note": "(centres undefined)", "caspase-3/7 activation": "3.02% [at 42.5 µM] (inactive)"},
      {"smiles": "OC(Cn1cncn1)(c1ccc(F)cc1)c1ccccc1F", "note": "(centres undefined)", "caspase-3/7 activation": "0.689% (inactive)"},
      {"smiles": "ClC(Cl)Br", "caspase-3/7 activation": "-0.937% (inactive)"},
      {"smiles": "CCC#N", "caspase-3/7 activation": "-0.242% (inactive)"}
    ]},
    {"test": "Caspase-3/7 induction in HepG2 cells by small molecules, qHTS cell viability counter screen (AID 1346981); also: nearly all actives have a fitted effect of over 30% in size; also: potency is read from the fitted curve at half-maximal effect", "settings": "CellTiter-Fluor fluorescence, 17 h; series mostly up to 92.4 µM; activity change, negative = cytotoxicity: at the top concentration", "summary_of_the_method": "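Counter screen for cytotoxicity: HepG2 exposed 16 hr to compounds, then CellTiter-Fluor viability signal (fluorescence, 1 hr reagent incubation).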", "values": [
      {"smiles": "CCS(=O)(=O)C(C)(C)S(=O)(=O)CC", "activity change, negative = cytotoxicity": "3.93% [at 42.5 µM] (inactive)"},
      {"smiles": "O=C(O)c1ccc2[nH]cc(CCCCN3CC=C(c4ccccc4)CC3)c2c1", "activity change, negative = cytotoxicity": "-0.0157% [at 42.5 µM] (inactive)"},
      {"smiles": "O=[N+]([O-])c1cc(Cl)c(Cl)c(Cl)c1", "activity change, negative = cytotoxicity": "-11.2% (inactive)"},
      {"smiles": "CCN(Cc1ccc(Cl)nc1)/C(=C/[N+](=O)[O-])NC", "activity change, negative = cytotoxicity": "-0.261% [at 42.5 µM] (inactive)"},
      {"smiles": "C[N+](C)=CCl", "activity change, negative = cytotoxicity": "-1.12% (inactive)"},
      {"smiles": "CCC(C)(C)c1cc(-n2nc3ccccc3n2)c(O)c(C(C)(C)CC)c1", "activity change, negative = cytotoxicity": "2.84% (inactive)"},
      {"smiles": "OCCSCSCCO", "activity change, negative = cytotoxicity": "-1.14% (inactive)"},
      {"smiles": "ClCCCN1CCN(c2cccc(Cl)c2)CC1", "activity change, negative = cytotoxicity": "-3.33% [at 42.5 µM] (inactive)"},
      {"smiles": "C=C(C)CN(CC)c1c([N+](=O)[O-])cc(C(F)(F)F)cc1[N+](=O)[O-]", "activity change, negative = cytotoxicity": "0.274% (inactive)"},
      {"smiles": "CC(C)[N+](=O)[O-]", "activity change, negative = cytotoxicity": "-8.5% (inactive)"},
      {"smiles": "Cc1cccc(C#N)c1", "activity change, negative = cytotoxicity": "3.49% (inactive)"},
      {"smiles": "COC(=O)c1ccccc1S(=O)(=O)NC(=O)N(C)c1nc(C)nc(OC)n1", "activity change, negative = cytotoxicity": "-12.6% (inactive)"},
      {"smiles": "CC(C)(C)C(=O)C(Oc1ccc(Cl)cc1)n1cncn1", "note": "(centres undefined)", "activity change, negative = cytotoxicity": "-0.788% (inactive)"},
      {"smiles": "CN1C(=S)CN=C(c2ccccc2)c2cc(Cl)ccc21", "activity change, negative = cytotoxicity": "1.78% [at 42.5 µM] (inactive)"},
      {"smiles": "O=NN1CCN(N=O)CC1", "activity change, negative = cytotoxicity": "3.66% (inactive)"},
      {"smiles": "O=C(O)c1cccc(Cl)c1", "activity change, negative = cytotoxicity": "7.27% (inactive)"},
      {"smiles": "O=CNC(N1CCN(C(NC=O)C(Cl)(Cl)Cl)CC1)C(Cl)(Cl)Cl", "note": "(centres undefined)", "activity change, negative = cytotoxicity": "-1.63% (inactive)"},
      {"smiles": "Cc1ncc2n1-c1ccc(Cl)cc1C(c1ccccc1F)=NC2", "activity change, negative = cytotoxicity": "14.1% [at 42.5 µM] (inactive)"},
      {"smiles": "CCOC(=O)CP(=O)(OCC)OCC", "activity change, negative = cytotoxicity": "4.63% (inactive)"},
      {"smiles": "COC(=O)C(c1ccccc1)C1CCCCN1", "note": "(centres undefined)", "activity change, negative = cytotoxicity": "-0.033% (inactive)"},
      {"smiles": "COC(=O)C(C)Oc1ccc(Oc2ccc(Cl)cc2Cl)cc1", "note": "(centres undefined)", "activity change, negative = cytotoxicity": "0.7% (inactive)"},
      {"smiles": "C[C@H]1CCC[C@H](O)CCCCCc2cc(O)cc(O)c2C(=O)O1", "Potency": "54.9 µM (active)"},
      {"smiles": "CC(C)CC(N(C)C)C1(c2ccc(Cl)cc2)CCC1", "note": "(centres undefined)", "activity change, negative = cytotoxicity": "5.06% [at 42.5 µM] (inactive)"},
      {"smiles": "CCCCc1ccc(O)cc1", "activity change, negative = cytotoxicity": "4.84% (inactive)"},
      {"smiles": "C[C@@H]1CN(C2CCC(C#N)(c3ccc(F)cc3)CC2)CC[C@]1(C(=O)O)c1ccccc1", "note": "(some centres undefined)", "activity change, negative = cytotoxicity": "0.258% [at 42.5 µM] (inactive)"},
      {"smiles": "COc1cc(OC)nc(Oc2cccc(Oc3nc(OC)cc(OC)n3)c2C(=O)O)n1", "activity change, negative = cytotoxicity": "4.06% (inactive)"},
      {"smiles": "N#CCNCC#N", "activity change, negative = cytotoxicity": "-0.451% (inactive)"},
      {"smiles": "CCNc1nc(NC(C)C)nc(OC)n1", "activity change, negative = cytotoxicity": "-1.14% (inactive)"},
      {"smiles": "Cc1cnc[nH]1", "activity change, negative = cytotoxicity": "3.29% (inactive)"},
      {"smiles": "COc1cc2c(cc1OC)[C@@]13CCN4CC5=CCO[C@H]6CC(=O)N2[C@H]1[C@H]6[C@H]5C[C@H]43", "activity change, negative = cytotoxicity": "-1.19% (inactive)"},
      {"smiles": "CCC1(c2ccccc2)C(=O)NC(=O)NC1=O", "activity change, negative = cytotoxicity": "-0.979% (inactive)"},
      {"smiles": "CC(Oc1ccc(Oc2ncc(C(F)(F)F)cc2Cl)cc1)C(=O)O", "note": "(centres undefined)", "activity change, negative = cytotoxicity": "-3.13% (inactive)"},
      {"smiles": "CN(N=O)C(N)=O", "activity change, negative = cytotoxicity": "1.12% (inactive)"},
      {"smiles": "NC1=NC(=O)C(c2ccccc2)O1", "note": "(centres undefined)", "activity change, negative = cytotoxicity": "1.7% [at 42.5 µM] (inactive)"},
      {"smiles": "OC(Cn1cncn1)(c1ccc(F)cc1)c1ccccc1F", "note": "(centres undefined)", "activity change, negative = cytotoxicity": "1.11% (inactive)"},
      {"smiles": "ClC(Cl)Br", "activity change, negative = cytotoxicity": "1.56% (inactive)"},
      {"smiles": "CCC#N", "activity change, negative = cytotoxicity": "3.86% (inactive)"}
    ]}
  ]
}
